# In PubChem BioAssay AID504466 (National Center for Advancing Translational Sciences (NCATS), 2011):
# The campaign covered roughly 330,000 compounds. About 4,200 (1.3%) were called active. Roughly 6% stayed inconclusive and do not appear here. Calls come from the whole dose curve; as a rule, active = well fitted activation curve with a large enough effect; inconclusive = small, poorly fitted or top-dose-only effect; inactive = no such curve, though single readings can be large or run the other way. The full list was thinned out, with actives kept by preference.
# Assay: qHTS screen for small molecules that induce genotoxicity in human embryonic kidney (HEK293T) cells expressing luciferase-tagged ELG1; note: nearly all actives have a fitted effect of over 60% in size; for activity change, positive = activation: % of control where 0% means no effect
# Details: HEK293T ELG1-luciferase reporter, luminescence, 16 h; series mostly up to 46 µM; activity change, positive = activation: at the top concentration
# How it was run: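 Step 1: seed 2,000 HEK293T ELG1-luciferase cells per well. Step 2: add compound or DMSO, incubate 16 hr at 37 °C. Step 3: ONE-Glo, 30 min at room temperature, read luminescence.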
# Potency is the fitted concentration of half-maximal effect.
SMILES,Potency,"activity change, positive = activation"
Cn1c(=O)n(C)c2cc(S(=O)(=O)Nc3ccc(F)cc3)ccc21,–,-3.07% (inactive)
Cn1c(N)c(C(=O)COC(=O)c2ccc3ccccc3c2)c(=O)n(C)c1=O,–,-2.01% (inactive)
Clc1ccc(-c2csc(-c3ccncc3)n2)cc1,–,12.6% (inactive)
O=C1CCC/C=C/C[C@@H](CC(=O)N(CCO)Cc2ccccc2)C(=O)NC[C@H](c2ccccc2)O1,–,3.07% (inactive)
Cc1ccc(C(=O)Nc2ccccc2-c2ccccc2)cc1S(=O)(=O)Nc1ccccc1,–,-9.23% (inactive)
CC(C)(C)NC(=O)NC(=O)COC(=O)Cc1ccc(Cl)cc1Cl,–,-0.247% (inactive)
CC1(C)CC[C@@]2(C(=O)O)C(C1)C1=CCC3[C@@]4(C)CC[C@H](O)C(C)(C)C4CC[C@@]3(C)[C@]1(C)C[C@H]2O (stereo partly specified),–,-0.0114% (inactive)
CCCc1cc(=O)oc2c(C)c(OCC(=O)NCc3ccccn3)ccc12,–,0.193% [at 9.26 µM] (inactive)
Cc1nc2cc(NC(=O)Nc3cccc(F)c3)ccc2n1C,0.92 µM (active),–
N/C(=N\OC(=O)Cc1ccc([N+](=O)[O-])cc1)c1ccccn1,–,12% (inactive)
CN(C(=O)c1cccc(NC(=O)Cc2cccc([N+](=O)[O-])c2)c1)C1CCCCC1,–,-3.81% (inactive)
COc1ccccc1N(CCOc1ccccc1)S(=O)(=O)c1ccccc1,–,-3.11% (inactive)
CC(=NCc1ccco1)c1c(C(F)(F)F)[nH]n(-c2nc3ccccc3s2)c1=O,2.59 µM (active),–
O=C(Nc1cccc2ccccc12)c1onc2c1CCCC2,16.4 µM (active),–
Cc1ccc(S(=O)(=O)Cc2cc(-c3ccc(Cl)cc3)no2)cc1,–,-7.84% (inactive)
O=c1c2c(nc3nc[nH]n13)CCC2,–,4.12% (inactive)
O=C(COC(=O)c1ccccn1)NNC(=O)c1ccc(Br)cc1,–,4.55% (inactive)
CC(C)c1ccc(C(=O)NCCCc2ccccc2)cc1,18.4 µM (active),–
Cc1ccc(-n2c(C)cc(C(=O)CN3C(=O)C(=O)N(C4CCCC4)C3=O)c2C)cc1,–,-6.37% (inactive)
COc1cccc(-n2c(=S)[nH]c3c(oc4ccccc43)c2=O)c1,–,11.3% (inactive)
CC1CN/C(=C\C(=O)c2ccc(Br)cc2)C(=O)N1 (stereo unspecified),1.3 µM (active),–
Cc1nccn1CC(=O)N/N=C/c1ccc(O)c(O)c1,–,0.2% (inactive)
COc1ccc(-c2sc3ccc(OC)cc3c2C#Cc2ccccn2)cc1,–,-5.99% (inactive)
c1ccc2c(CCN3CCNC[C@H]3Cc3cccc4ccccc34)cccc2c1,–,0.671% (inactive)

SMILES,Potency,"activity change, positive = activation"
CCc1ccc(-c2cc(C(=O)NCc3ccco3)c3ccccc3n2)s1,–,-2.94% (inactive)
Cc1csc(=O)n1CC(=O)Nc1ccc(S(C)(=O)=O)cc1,–,1.22% (inactive)
O=C(COC(=O)c1ccc(Br)o1)NC12CC3CC(CC(C3)C1)C2,–,-1.36% (inactive)
COc1ccc(S(=O)(=O)N(C)C[C@@H]2Oc3ccc(NC(=O)Nc4c(C)noc4C)cc3C(=O)N([C@H](C)CO)C[C@@H]2C)cc1,–,3.81% (inactive)
O=C(c1noc2c1CCCC2)N1CCc2ccccc2C1,20.6 µM (active),–
Cc1cccc(NC(=O)Nc2cccc(Oc3c(F)c(F)c(F)c(F)c3F)c2)c1,–,0.228% (inactive)
COc1ccc(-c2c(C#Cc3ccsc3)c3cc(-c4ccc(CN5CCOCC5)cc4)ccc3n2C)cc1,–,0.314% (inactive)
CCN(C(=O)CSc1nnnn1-c1ccc(OC)cc1)C1CCS(=O)(=O)C1 (stereo unspecified),–,0.218% (inactive)
Cc1ccc(-n2nc3cc(Cl)c(NC(=O)c4ccco4)cc3n2)cc1,11.6 µM (active),–
COCCOC(=O)c1[nH]c2c(c1C)C(=O)CC(c1ccc(OC)cc1)C2 (stereo unspecified),–,-0.128% (inactive)
CC[C@@H](C)[C@@H]1CN([C@@H](C)CN2CCC[C@H]2CN2C(N)=NC[C@H]2C(C)C)C(=N)N1CCc1ccc(Cl)c(Cl)c1,–,1.26% (inactive)
COc1cc(OC)c(C(=O)NNC(=O)c2ccccc2-n2cccc2)cc1OC,–,-4.42% (inactive)
CCc1noc(C)c1C(=O)Nc1nc(-c2ccccc2)cs1,–,1.72% (inactive)
CC(=O)N(O)CCCCCNC(=O)CCC(=O)N(O)CCCCCNC(=O)CCC(=O)N(O)CCCCCNC(=O)CCC(=O)O,–,5.77% (inactive)
NC(=O)c1c(NC(=O)c2ccccc2)sc2c1CCCC2,8.2 µM (active),–
COc1ccc(C(=O)NCCSc2ccccc2C)cc1,4.61 µM (active),–
Cc1cc(C)c2nc(NC(=O)C3CCCO3)sc2c1 (stereo unspecified),3.55 µM (active),–
COc1ccc(NS(=O)(=O)c2ccc3oc(SCC(N)=O)nc3c2)cc1,–,-12.5% (inactive)
COc1cccc(C(=O)Nc2nc3ccc(S(C)(=O)=O)cc3s2)c1,–,-11.7% (inactive)
Cc1cc(Cl)c(S(=O)(=O)Nc2ccc3c(c2)OCCO3)cc1OCC(N)=O,23.1 µM (active),–
O=C(N[C@H]1C/C=C\C(c2cccc(F)c2)N(Cc2ccccc2)C(=O)C1)OCC1c2ccccc2-c2ccccc21 (stereo partly specified),–,-3.88% (inactive)
CC(C)Cc1cc(C(=O)Nc2cc(Br)ccc2O)no1,8.2 µM (active),–
O=C1OC[C@@H]2CCCN2C(=O)[C@H](CC(=O)N(CCO)Cc2ccccc2)C/C=C\CC[C@@H]1Cc1ccc(F)cc1,–,-3.58% (inactive)
CN(c1ccc(C(=O)N2CCc3ccccc3C2)cc1)S(C)(=O)=O,–,0.636% (inactive)

SMILES,Potency,"activity change, positive = activation"
Cc1cccc(NS(=O)(=O)c2ccc(C)c(C(=O)NCc3cccnc3)c2)c1,–,-1.11% (inactive)
CCNC(=O)N(CC)C[C@H]1N[C@@](CC)(C(=O)OC)[C@H]2C(=O)N(Cc3ccccc3)C(=O)[C@@H]12,–,0.0201% (inactive)
COc1cc(/C=C/C(=O)Nc2ccc(OC)c(S(=O)(=O)N3CCOCC3)c2)ccc1OCC#N,–,-5.08% (inactive)
COc1cccc(C(=O)NCCSc2ccc(Br)cc2)c1,–,0.302% (inactive)
CCCN(CC1CC1)C(=O)COC(=O)c1ccc(C)cc1O,–,0.402% (inactive)
Cc1cccnc1CC(C)NC(=O)c1cc(COc2cncc(Cl)c2)on1 (stereo unspecified),–,0.0531% (inactive)
CN(CC(=O)NCCc1ccc(S(N)(=O)=O)cc1)CC(=O)Nc1ccc(Cl)cc1,–,0.0154% (inactive)
CCCc1cc(=O)oc2c(C)c(OCC(=O)N3CCC(C(=O)O)CC3)ccc12,–,-1.71% (inactive)
COc1ccc(/C=N/Nc2ccccc2C(=O)O)cc1,1.3 µM (active),–
COc1ccc2nc3n(c(=O)c2c1)-c1cc(C)ccc1C(=O)NC3Cc1ccc(O)cc1 (stereo unspecified),–,1.3% (inactive)
COc1cccc(-c2sc3ccc(OC)cc3c2-c2ccc(OCCN3CCCCC3)cc2)c1,–,-1.09% (inactive)
Cc1ccccc1Nc1nc(N)nc(CN2CCN(c3ccccn3)CC2)n1,–,-6.82% (inactive)
COc1ccc(S(=O)(=O)N2CCN(CC(=O)N3CCOCC3)CC2)cc1OC,–,0.561% (inactive)
CN1C(=O)[C@H]2[C@@H](/C=C/c3ccccc3)N3C(=O)CN(Cc4ccc(-c5ccccc5)cc4)C(=O)[C@@]3(C)[C@H]2C1=O,–,-1.14% (inactive)
COc1ccc(S(=O)(=O)N(C)C)cc1NC(=O)CSc1ncccn1,–,2.94% (inactive)
COc1ccc(-n2nnnc2CNC(=O)c2ccc3ccccc3c2)cc1,–,-1.6% (inactive)
C[C@H](CO)N1C[C@H](C)[C@@H](CN(C)S(=O)(=O)c2ccc(F)cc2)Oc2c(NC(=O)Nc3ccccc3)cccc2C1=O,–,-6.35% (inactive)
C[C@H](CO)N1C[C@H](C)[C@@H](CN(C)C(=O)Nc2ccc3c(c2)OCO3)Oc2c(cccc2N(C)C)C1=O,–,3.83% (inactive)
CC(C)C(=O)Nc1ccc2oc(=O)ccc2c1,–,0.29% (inactive)
COc1ccc(-c2nc3cc(C)ccn3c2NC2CCCCC2)cc1SC1CCCCC1,–,-3.72% (inactive)
Cc1ccc(-c2noc(CSc3nnc(-c4ccncc4)n3-c3ccc(F)cc3)n2)cc1,–,-16.5% (inactive)
Cc1ccc(C(=O)NCCNC(=O)c2cnccn2)cc1,–,-0.0843% (inactive)
O=C(CN1C(=O)c2cccc3cccc1c23)Nc1ccccc1,–,-1.63% (inactive)
O=C(COC(=O)c1cc[n+]([O-])cc1)Nc1ccc(Cl)c(C(F)(F)F)c1,–,0.532% (inactive)

SMILES,Potency,"activity change, positive = activation"
Cn1ccnc1SCC(=O)Nc1ccc2c(c1)OCCO2,9.2 µM (active),–
CC(=O)Nc1ccc(S(=O)(=O)Nc2cccc(NC(=O)C(C)(C)C)c2)cc1,–,-2.67% (inactive)
O=C(OCCN1C(=O)c2ccccc2C1=O)[C@@H]1CC(O)CN1S(=O)(=O)c1ccccc1[N+](=O)[O-] (stereo partly specified),–,-0.548% (inactive)
C[C@H]1COC(=O)[C@H](CC(=O)OC(C)(C)C)C/C=C\C[C@@H](CC(=O)N[C@H](CO)Cc2ccccc2)C(=O)N1,–,1.67% (inactive)
Cc1ccc(CNC(=O)Cn2cnc3c(NCc4ccccc4)ncnc32)o1,–,0.754% (inactive)
C/C(=N\NC(=O)Cc1ccc(Cl)cc1)c1ccccn1,9.2 µM (active),–
C=CCC[C@H](Cc1ccc(F)cc1)C(=O)OC[C@@H](NC(=O)[C@@H](CC=C)CC(=O)N[C@H](CO)Cc1ccccc1)C(C)(C)C,–,-8.04% (inactive)
O=C(COC(=O)c1ccc(F)cc1)Nc1ccc2c(c1)OCO2,–,1.47% (inactive)
Cc1cc(O)cc(O)c1C(=O)Cc1cnn(-c2ccccc2)c1,–,-0.749% (inactive)
CNC[C@H]1Oc2c(NC(=O)C3CCCCC3)cccc2C(=O)N([C@H](C)CO)C[C@@H]1C,–,-1.66% (inactive)
CCC1(CC)NC(=O)N(Cc2nc3ccccc3s2)C1=O,–,0.75% (inactive)
Oc1ccc(/C=N/NC2=NCCCCC2)c(O)c1,7.31 µM (active),–
Cn1c(N)c(C(=O)COC(=O)c2cccc(S(=O)(=O)N3CCOCC3)c2)c(=O)n(C)c1=O,–,1.81% (inactive)
Cc1ccc(-c2noc(CC(c3ccccc3)c3ccccc3)n2)cc1,–,-1.39% (inactive)
S=c1[nH]c(-c2cccs2)cn1-c1ccccc1,–,13% (inactive)
O=C(c1ccc(F)cc1)n1c(=S)nc2ccccn21,0.651 µM (active),–
CCN(CC)CCCNC(=O)COc1ccc2oc3c(c2c1)CCCC3,–,-3.27% (inactive)
O=C(CN1C(=O)NC2(CCOc3ccccc32)C1=O)Nc1cccc([N+](=O)[O-])c1 (stereo unspecified),–,-4.8% (inactive)
O=C(Oc1ccc(-c2nc(-c3ccccn3)no2)cc1)c1ccccc1,0.517 µM (active),–
COc1ccc(C(=O)Nc2ccccc2C(=O)NCc2ccco2)cc1,–,2.53% (inactive)
O=C(c1cc(-c2ccc(O)cc2)on1)N1CCOCC1,4.61 µM (active),–
COc1cc(SC)ccc1C(=O)Nc1nc(C)cs1,0.058 µM (active),–
C=CCNC(=O)c1csc(-c2ccccc2)n1,–,3.59% (inactive)
CC(C)(C)OC(=O)C[C@@H]1C/C=C\C[C@@H](CC(=O)N[C@H](CO)Cc2ccccc2)C(=O)NCCOC1=O,–,0.148% (inactive)
